Results reported in ChEMBL document CHEMBL4888484, “Replenishing the malaria drug discovery pipeline: Screening and hit evaluation of the MMV Hit Generation Library 1 (HGL1) against asexual blood stage Plasmodium falciparum ,using a nano luciferase reporter read-out” (2022).
Screen size: about 4,800 compounds; about 420 (8.8%) showed an effect of 50% or more. Many of the other results were omitted from the sample, so strong results are more common in it than they were.

Each compound was assayed on Plasmodium falciparum (assay: Confirmatory screen in NF54 nanoGlo assay, in single point, at 2uM, 72h). Details: timepoint 72 hour.
Type: functional, Erythrocyte

Structure (SMILES)	% Inhibition
Cc1nc2cccnc2n1-c1cc(C(=O)NCc2ccccc2Cl)ccc1Cl	-2%
CC(=O)Nc1cc2c(cc1NC(C)=O)N(C(C)=O)CC2	-15%
COc1ccnc(CN2CC[C@](C)(O)[C@H](O)C2)c1	-2%
CCN(C(=O)CN1C(=O)C(c2ccccc2)=NC12CCC(C)CC2)c1ccccc1 (stereo not given)	-9%
O=c1cc2c(nn1Cc1cccc(Cl)c1)-c1ccccc1CC2	-6%
CN(C)C(=O)NCCc1ncc(C(F)(F)F)cc1Cl	-5%
O=C(OCc1ccc(C(F)(F)F)nc1)c1ccc(C(F)(F)F)nc1	7%
CCN(C(=O)Cn1cc(-c2ccccc2)c2ncn(CC)c(=O)c21)c1ccccc1	75%
COc1cccc(Oc2nc(N3CCN(C)CC3)nc3c2CN(C(=O)Nc2ccccc2)CC3)c1	5%
C[C@@H](NC(=O)Nc1ccc(Cl)c(Cl)c1)C(=O)O	5%
Cc1ccc(O)c(CNc2ccc3c(c2)OCC3(C)C)n1	-7%
Cc1ccc(S(=O)(=O)Nc2cc3nc4ccccc4nc3n2CCc2ccccc2)cc1	100%
Cc1csc(C(C)(C)NC(=O)NCCC2=CCCC2)n1	-3%
COc1ccc(-c2nc(N)s[n+]2-c2ccccc2)cc1	-2%
O=C(c1ccoc1)N1CCC[C@H](C(=O)N2CCN(C(c3ccccc3)c3ccccc3)CC2)C1	-1%
COc1cccc(C(=O)Nc2noc(-c3cccc(OC)c3)c2-c2ccc(Cl)cc2)c1	-11%
O=C(C[C@H]1CCC(=O)N(CC2CC2)CC1)Nc1ccccc1F	4%
COCc1cc(=O)n(CC(=O)NCc2ccccc2Cl)c(N2CCCC2)n1	-11%
Cc1cc2nc(C(=O)NC3CCN(Cc4ccccc4)CC3)c(=O)n(C)c2cc1C	-8%
Cc1cc2[nH]ncc2cc1NC(=O)c1ccco1	-8%
O=C(C1CCCC2CCCCC21)N1CCN(c2ncccn2)CC1 (stereo not given)	-8%
CCN(CC)S(=O)(=O)c1ccc2c(c1)CCCN2C(=O)c1ccc2ccccc2c1	1%

Structure (SMILES)	% Inhibition
Cc1ccc(COc2cccc(CNC3CC3)c2)cc1	-7%
CN(C(=O)c1ccccc1Br)C(C)(C)C	-10%
Cc1ccc(N2CCN(c3c(C(=O)N4CCCCC4)cnc4ccc(F)cc34)CC2)cc1	-8%
COc1cccc(S(=O)(=O)N2CCCN(Cc3ccncc3)[C@H](c3ccccc3)CC(=O)NCC2)c1	92%
O=C(NCc1ccccc1F)C1CCN(c2cncnc2N2CCCC2)CC1	33%
COCCN1C(=O)C[C@H](Nc2ccc3c(c2)CCC3)C1=O	1%
Cc1ccc(C)c(NC(=O)CN2CCC3(CC2)NC(c2ccc(OC(F)(F)F)cc2)=NO3)c1	-3%
O=C(Cc1ccc(N(Cc2cccc(F)c2)C(=O)C2CCCC2)cc1)NCCN1CCCCC1	54%
COC(c1ccc(-c2ccc(OC3CC3)cc2)cc1)C(C)N (stereo not given)	-3%
COc1cccc(NC(=O)Cn2c(C)ccc(NS(=O)(=O)c3ccc(C)cc3)c2=O)c1	63%
C=CCNC(=O)N1CCC(c2nc(C)ccc2C(=O)N2CCCC2)CC1	-2%
Cc1cccc(OCc2nn3c([C@H]4CCCN(S(C)(=O)=O)C4)nnc3s2)c1	-6%
COc1ccnc(N2CCc3nn(C(C)C)c(=O)cc3C2)n1	-4%
Cc1ccc(Cn2ccnc2C(=O)Nc2ccccc2)cc1	-15%
COc1cccc([C@H]2CC(=O)Nc3nc(N4CCCCC4)sc32)c1	6%
Cc1ccc(S(=O)(=O)c2c(NS(=O)(=O)c3ccc(F)cc3)n(CCc3ccccc3)c3nc4ccccc4nc23)cc1	100%
Cc1cc(C)cc(-c2cc3nc(C)cc(N4CCC(C(=O)Nc5ccc(C)c(Cl)c5)CC4)n3n2)c1	0%
COc1c(O)ccc2c(=O)c3c(O)cc(O)c(OC)c3n(C)c12	-3%
Cc1ccc(S(=O)(=O)Cc2nc(-c3ccc(C(=O)NCc4ccccc4C)cc3)oc2C)cc1	-13%
COc1cc(CNC2CCCCC2)cc(Br)c1OCc1ccccc1Cl	5%
COc1ccccc1-n1cnc2cc(C(=O)N3CCCC3)ccc2c1=O	-4%
COc1ccc([C@H](C(=O)Nc2ccc(N(C)C)cc2)N(Cc2ccccc2)C(=O)Cc2ccccc2)cc1OC	-4%

Structure (SMILES)	% Inhibition
O=C(c1coc(-c2ccccc2)n1)N1CCc2cc(Br)ccc21	-4%
Cc1ccc(-c2ccnc3c(C(=O)NC4CC4)cnn23)cc1C	-2%
Cc1c(C)n(C[C@H](O)Cn2c(C(F)(F)F)nc3ccccc32)c2c(Cl)cccc12	-6%
COc1ccc(CC(=O)NCc2nnc3n2CCC3)cc1	12%
Cc1nn(C)c(C)c1S(=O)(=O)N1CCCN(c2ccc(F)c(F)c2)CC1	3%
CCCC[C@H](CC)C(=O)Nc1cc(C)ccn1	0%
C[C@H]1CCCN(c2nc(-c3ccccn3)nc3ccccc23)C1	97%
Cc1cccc(NC(=O)N2CCCCCC2)n1	1%
COc1ccc(-c2c[n+](-c3ccc(Cl)cc3)c3n2CCCCC3)cc1	60%
CN(c1nc2c(cnn2C)c(=O)[nH]1)C1CCCC1c1ccc(C(F)(F)F)cc1 (stereo not given)	6%
O=C1O[C@@H](CO)CN1c1cccc(F)c1	-4%
COc1ccc(-c2nn(-c3ccccc3)c(O)c2C(c2ccc(C(=O)O)cc2)c2c(-c3ccc(OC)cc3)nn(-c3ccccc3)c2O)cc1	2%
CCCn1c(C)ccc(-c2noc(CCC(=O)NC3CCCC3)n2)c1=O	-6%
NC(=O)c1ccc(C(F)(F)F)n(C[C@H](O)c2cc(Cl)ccc2Cl)c1=O	63%
c1ccc(C(c2ccccc2)N2CCN(c3nn4cnnc4c4ccccc34)CC2)cc1	65%
COc1ccc(CNC(=O)c2cc(C(=O)c3ccc(F)cc3)c[nH]2)cc1	-11%
O=C(Nc1ccc(N2CCn3c(nc4cc(Cl)ccc43)C2)cc1)c1ccc(F)cc1	-6%
CCC(C(=O)Nc1ccc2c(c1)CN(CCc1ccc(OC)c(OC)c1)C(=O)C(C)O2)c1ccccc1 (stereo not given)	94%
CC(C)NC(=O)[C@H](C)N(C)Cc1nccn1CC(F)(F)F	-1%
Cc1cccc(C(=O)Nc2ccc(N3CCCCCC3)cc2C(=O)O)c1	-10%
Cc1oc(-c2ccn[nH]2)cc1S(=O)(=O)Nc1ccc(F)c(Cl)c1	40%
